Exocytosis inh – lytic granule exocytosis inhibition. TALL-104 LAMP-1 surface exposure, flow cytometry; cells stimulated with thapsigargin and PMA. AID 651702. inhibition, % at 10 µM. 360,000 compounds, 0.66% hits;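 active = inhibition above about 55%, limit read from the data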
NadD block – NadD (S. aureus) enzyme inhibition; purified NadD enzyme, colorimetric absorbance read-out; 360,000 compounds, 0.78% hits; AID 602399; inhibition, % at 20 µM; in the data active = inhibition above about 26%
PP1 inh – counter-screen for PP5 inhibitors: inhibitors of human PP1-alpha; purified PP1alpha, OMFP fluorescence; AID 2235; P62136; 320,000 compounds, 0.9% hits; inhibition, % at 6.7 µM;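 active = inhibition above the mean inhibition of all tested compounds plus 3 SD, computed separately for each screening campaign, cut at about 15% in these data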
GRK2 inh – human GRK2 inhibition via aptamer displacement; 330,000 compounds, 0.59% hits; inhibition of aptamer binding, % at 10 µM; P25098; AID 488847; bead flow cytometry, FAM-aptamer displacement from GRK2;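 active = inhibition of aptamer binding above 40%, roughly 3 SD of noise, on plates passing a quality check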;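 note: median bead fluorescence of bound FAM aptamer so fluorescent compounds give negative values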
B2AR ag – activates human beta-2 adrenergic receptor causing internalization | 340,000 compounds, 0.43% hits | P07550 | response, % (no concentration beside the values) | AID 504454 | Am2.2-beta2AR cells, FAP receptor internalization, flow cytometry;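 active = response above a set limit, near 3 SD of response in nonfluorescent compounds, cut at about 42% in these data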
Target sequence (P07550 whole entry, looked up): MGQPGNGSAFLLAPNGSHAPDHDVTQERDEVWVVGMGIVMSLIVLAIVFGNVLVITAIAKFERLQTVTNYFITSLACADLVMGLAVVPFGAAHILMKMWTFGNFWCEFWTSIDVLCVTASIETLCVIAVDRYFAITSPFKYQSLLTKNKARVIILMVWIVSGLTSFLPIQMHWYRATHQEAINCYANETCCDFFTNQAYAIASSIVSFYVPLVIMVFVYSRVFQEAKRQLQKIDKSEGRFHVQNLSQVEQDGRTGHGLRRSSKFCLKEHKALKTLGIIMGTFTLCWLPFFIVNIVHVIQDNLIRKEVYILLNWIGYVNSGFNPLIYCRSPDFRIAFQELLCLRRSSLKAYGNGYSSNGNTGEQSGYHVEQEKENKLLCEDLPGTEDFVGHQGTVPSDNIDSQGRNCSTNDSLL
B2AR ag CP1 – activates human beta-2 adrenergic receptor. shares compounds with B2AR ag. Am2.2-beta2AR cells, FAP surface receptor, flow cytometry; stronger effect = lower value. percent response (surface receptor), % at 10 µM. 1,100 compounds, 25% hits;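 active = surface receptor percent response at or below 58%, roughly 3 SD from nonfluorescent compounds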
B2AR FAP counter – flagged in Am2.2 fluorescence counterscreen for beta-2AR agonists. shares compounds with B2AR ag. calls only at 10 µM. 1,100 tested, under 10 active. Am2.2 cells, FAP fluorogen flow cytometry; stronger effect = lower value. AID 588765;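 active = percent response below a set limit in fluorescence channel 1 and below 50% in channel 8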
NadD inh conf – confirmation of Staphylococcus aureus NadD inhibitors. shares compounds with NadD block. purified S. aureus NadD, colorimetric enzyme assay. inhibition, % at 20 µM. 2,000 compounds, 13% hits; in the data active = inhibition mostly above about 42%, no sharp cut-off; inactive = mostly below about 42%
Exocytosis CP01 – lytic granule exocytosis inhibition; 1,500 compounds, 11% hits; inhibition, % at 10 µM; AID 651954; TALL-104 cells, LAMP-1 externalization, flow cytometry; stimulated with PMA plus thapsigargin; shares compounds with Exocytosis inh; in the data active = inhibition above about 60%;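 note: 0% = stimulated vehicle wells and 100% = unstimulated wells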
An asterisk follows results filed as active; i = inactive; nt = not tested or not shown. Rows were chosen to be rich in hits. Some 2.9% of all compounds tested hit in one or more screens of this group.

SMILES	Exocytosis inh	NadD block	PP1 inh	GRK2 inh	B2AR ag	NadD inh conf	others
CCOC(=O)[C@]12Cc3cc(C)ccc3[C@H]1N(C1CCCCC1)C(=O)c1ccccc12	60*	4	nt	nt	nt	nt	Exocytosis CP01=9
COc1ccc(-c2ccc3c(c2)CN(C(=O)C(C)(C)C)Cc2cnnn2-3)cc1	10	-7	nt	nt	nt	nt
C/C(=N\N1CCCCCC1)c1c(O)n(-c2ccccc2C)c(=O)[nH]c1=O	-8	2	-2	3	-4	nt
C[C@]12CCC(=O)C[C@H]1CC[C@@H]1[C@@H]2CC[C@]2(C)[C@@H](O)CC[C@@H]12	nt	nt	-5	0	nt	nt
CC(=O)N(C)C1=Nc2ccc(Cl)cc2C(c2ccccc2)=[N+]([O-])C1	4	3	nt	nt	-14	nt
O=C(NCCCN1CC1)Nc1cccc2ccccc12	-1	34*	nt	nt	3	11
CNCCC(Oc1ccc(C(F)(F)F)cc1)c1ccccc1 (centres undefined)	5	-6	1	0	9	nt	B2AR ag CP1=109;B2AR FAP counter=i
Cc1cc(N(CCCl)CCCl)ccc1C=NNC(=O)Cc1cc(=O)oc2cc(O)ccc12	-2	73*	nt	nt	21	59*
NC1=Nc2ccccc2Oc2ccccc21	0	-10	-3	0	-5	nt
N#Cc1ccc2nc(-c3ccc(CN4CCC(n5c(=O)[nH]c6ccccc65)CC4)cc3)c(-c3ccccc3)nc2c1	31	43*	nt	nt	nt	26
CCOC(=O)C1(CCOc2ccccc2)CCN(Cc2ccccc2OC)CC1	34	-2	-3	0	2	nt
NC(N)=Nc1ccc2[nH]c3c(c2c1)C[C@@]1(O)[C@H]2Cc4ccc(O)c5c4[C@@]1(CCN2CC1CC1)C3O5 (some centres undefined)	2	-3	nt	0	-1	nt
Cc1ccccc1-[n+]1c(-c2ccccc2)cc(-c2ccccc2)cc1-c1ccccc1	-11	7	4	nt	-3	nt
CC(=O)c1ccc2c(c1)C1C(Cl)C(Sc3ccccc3[N+](=O)[O-])CC1C(c1ccccc1[N+](=O)[O-])N2 (centres undefined)	4	68*	16*	0	20	25
OC(CNCc1ccccc1)c1ccc(Cl)cc1 (centres undefined)	7	-2	nt	nt	-2	nt	B2AR ag CP1=98;B2AR FAP counter=i
Cc1cccc(C)c1-n1nnnc1C(CCc1ccccc1)N1CCC2(CC1)C(=O)NCN2c1ccccc1 (centres undefined)	9	41*	nt	nt	nt	10
C[n+]1c(-c2ccccc2)cc(CCCCc2cc(-c3ccccc3)[n+](C)c(-c3ccccc3)c2)cc1-c1ccccc1	-1	40*	6	0	14	43
CN1C(=O)/C(=C/c2ccc(Cl)s2)C(=O)NC1=S	13	19	4	3	19	nt
CC1(C)C(C(=O)N2CCN(c3ccc(Cl)cc3)CC2)C1(C)C	5	-2	3	2	-3	nt
COc1ccc2c(c1O)-c1c(OC)c(OC)cc3c1[C@H](C2)N(C)CC3	-2	0	-1	8	-13	nt
CCC(C)(O)C(=O)OC1C(=O)OC2CC3C(C)=CC(O)C(O)C3(C)C3C4(O)OCC23C1C(C)C4O (centres undefined)	7	1	nt	nt	nt	nt
OC(c1cccc(Cl)c1)(c1cccc(Cl)c1)C1CN2CCC1CC2 (centres undefined)	-2	-5	-1	0	59*	nt	B2AR ag CP1=90;B2AR FAP counter=i
CCCN1CCc2cccc3c2[C@H]1Cc1ccc(O)c(O)c1-3	101*	2	1	4	20	nt	Exocytosis CP01=27
CCOC(=O)[C@]12Cc3c(cc(OC)c(OC)c3OC)[C@H]1N(C1CCCCC1)C(=O)c1ccccc12	63*	5	nt	nt	nt	nt	Exocytosis CP01=6
CCOC(=O)[C@]12Cc3cc(N(C)C)ccc3[C@H]1N(Cc1ccccc1)C(=O)c1ccccc12	-4	3	nt	nt	12	nt
SMILES	Exocytosis inh	NadD block	PP1 inh	GRK2 inh	B2AR ag	NadD inh conf	others
CCOC(=O)[C@]12Cc3cc(Cl)ccc3[C@H]1N(Cc1ccccc1)C(=O)c1ccccc12	87*	-5	nt	nt	8	nt	Exocytosis CP01=-3
Cc1cccc2nc(-c3ccccc3)c(-c3ccc(CN4CCC(n5c(=O)[nH]c6ccccc65)CC4)cc3)nc12	26	45*	nt	nt	nt	26
CCCCCn1c(=O)c(C(=O)Nc2ccccc2C)c(O)c2ccccc21	11	-8	-2	0	13	nt
CCCCCP(=O)(O)c1ccccc1	-3	6	-3	3	2	nt
O=C(c1cc2cc(Cl)ccc2[nH]1)N1CCC2(CC1)OCCO2	-2	0	-2	2	7	nt
CCOc1cc(C2C(C#N)=C(N)Oc3c2c(=O)oc2ccccc32)ccc1OC(=O)c1cccs1 (centres undefined)	-1	31*	6	0	-14	23
CC(=O)c1ccc2c(c1)C1C(Cl)C(Sc3ccccc3[N+](=O)[O-])CC1C(c1ccccc1)N2 (centres undefined)	15	37*	9	0	9	20
COC(=O)C1=C(c2cccc(OCc3ccccc3)c2)C[C@@H]2CC[C@H]1N2C(=O)NCc1cccc(F)c1	5	-2	1	0	54*	nt	B2AR ag CP1=46*;B2AR FAP counter=i
CCN(CC)c1ccc(/C=N/c2sc3c(c2C#N)C2CCN3CC2)c(O)c1	-4	-3	0	0	-401	nt
Cc1cccc(C)c1-n1nnnc1C(c1cccc2ccccc12)N1CCC(n2c(=O)[nH]c3ccccc32)CC1 (centres undefined)	-3	38*	nt	nt	nt	-3
COc1ccc(-c2nc3ccccc3c(=O)n2-c2ccc(OC)cc2)cc1	-2	-2	-4	0	-7	nt
O=C1NCN(c2ccccc2)C12CCN(C(c1cccc3ccccc13)c1nnnn1C1CCCCC1)CC2 (centres undefined)	-1	30*	nt	nt	nt	8
COC(=O)C1=C(c2cccc(OCc3ccccc3)c2)C[C@@H]2CC[C@H]1N2C(=O)NCc1ccccc1	-6	-6	3	0	10	nt
CCCCC1(CC)COP(=O)(OCC(Cl)(Cl)Cl)OC1 (centres undefined)	0	-2	nt	nt	11	nt
CCOC(=O)[C@]12Cc3cc(Cl)ccc3[C@H]1N(C1CCCCC1)C(=O)c1cc(OC)ccc12	100*	22	nt	nt	nt	nt	Exocytosis CP01=92*
O=c1c2ccccc2nc(-c2ccccc2)n1-c1ccccc1	3	0	-5	3	-12	nt
CC1=C(C)CC2(CC1)C(=O)NC(=O)NC2=O	-6	1	nt	nt	-8	nt
CCOC(=O)[C@]12Cc3ccc(C)cc3[C@H]1N(C1CCCCC1)C(=O)c1cc(OC)ccc12	84*	3	nt	nt	nt	nt	Exocytosis CP01=23

Compound activity from PubChem BioAssay.
